Values joined by “and” are separate entries in the source; they are usually repeats but may differ in a detail not shown here. Identical values can stand only once. Inconclusive results are not listed. A structure can be active in one record and inactive in another. Active and inactive are the calls of the source. The call rests on the fitted dose curve; in most records, active means well fitted cell-killing curve with a large enough effect in the repeat runs; inconclusive means weak or mixed curves, or effect the other way; inactive means no such curve, though single readings can be large or run the other way. Positions of bridges follow the written chain, without caps; N, C: chain ends. Non-standard residues stand in square brackets, D forms with d. Residues, ends and D or L forms follow the SMILES beside them. *: point of attachment. Dab(CH2SO3H) = N[C@@H](CCNCS(=O)(=O)O)C(=O)O; X3 = CC[C@@H](C)CCCCC(=O)*; Dab = NCC[C@H](N)C(=O)O
Test: qHTS assay for identifying genotoxic compounds that show differential cytotoxicity against isogenic chicken DT40 cell lines with known DNA damage response pathways - Rev3 mutant cell line (AID 743014); further: nearly all actives have a fitted effect of over 55% in size
Details: chicken DT40 Rev3-/- viability, CellTiter-Glo, 40 h; series mostly up to 68.4 µM; activity, negative = cytotoxicity: at the top concentration
On the % scale 0 is the no-effect control and ±100 the full control effect; potency means the concentration at half of the fitted maximal effect.

| Compound | Potency | activity, negative = cytotoxicity |
| --- | --- | --- |
| CC[C@H]1OC(=O)[C@H](C)C(=O)[C@H](C)[C@@H](O[C@@H]2O[C@H](C)C[C@H](N(C)C)[C@H]2O)[C@](C)(OC)C[C@@H](C)C(=O)[C@H](C)[C@H]2N(CCCCn3cnc(-c4cccnc4)c3)C(=O)O[C@]12C | 5.96 µM (active) and inactive | – |
| COc1cccc2c1[C@@H]1CN(CCCCn3c(=O)[nH]c4c(sc5ncc(-c6ccccc6)nc54)c3=O)C[C@@H]1CO2 | 18.8 µM (active) | – |
| O=P(O)(O)OP(=O)(O)OP(=O)(O)O | – | -8.39% (inactive) |
| NC[C@@H]1CC[C@@H](N)[C@@H](O[C@H]2[C@H](O)[C@@H](O[C@H]3O[C@H](CO)[C@@H](O)[C@H](N)[C@H]3O)[C@H](N)C[C@@H]2N)O1 | – | 0.147% (inactive) |
| CC(=O)OCC(=O)[C@@]1(O)CC[C@H]2[C@@H]3CCC4=CC(=O)CC[C@]4(C)C3=CC[C@@]21C | – | 13.8% (inactive) |
| CN1CCN(CCCN2c3ccccc3Sc3ccc(Cl)cc32)CC1 | 7.5 µM (active) | – |
| CN1CC[C@H](c2c(O)cc(O)c3c(=O)cc(-c4ccccc4Cl)oc23)[C@H](O)C1 | 0.15 µM (active) | – |
| COc1c(Br)cc(Br)c(C)c1Br | – | -9.82% (inactive) |
| CC12CCC(C[N+](C)(CCC[N+](C)(C)C)C1)C2(C)C (configuration not stated) | – | -19.6% (inactive) |
| O=C1c2c(O)cccc2[C@H]([C@@H]2O[C@H](CO)[C@@H](O)[C@H](O)[C@H]2O)c2cc(CO)cc(O)c21 | inactive | – |
| NCC(O)CC(=O)O (configuration not stated) | – | 15.7% (inactive) |
| CCOc1ccc(S(=O)(=O)O)c2cccnc12 | – | 3.03% (inactive) |
| CC12CCC(C1)C(C)(C)C2=O (configuration not stated) | – | -0.137% (inactive) |
| CN1C(=O)C[C@@H](C(=O)N[C@@H](Cc2cnc[nH]2)C(=O)N2CCC[C@H]2C(N)=O)NC1=O | – | 1.21% (inactive) |
| NC[C@H]1O[C@H](O[C@H]2[C@H](O)[C@@H](O[C@H]3O[C@H](CO)[C@@H](O)[C@H](N)[C@H]3O)[C@H](N)C[C@@H]2N)[C@H](N)C[C@@H]1O | – | 0.0874% [at 31.4 µM] (inactive) |
| NCC[C@H](O)C(=O)N[C@@H]1C[C@H](N)[C@@H](O[C@H]2O[C@H](CN)CC[C@H]2N)[C@H](O)[C@H]1O[C@H]1O[C@H](CO)[C@@H](O)[C@H](N)[C@H]1O | – | 0.948% (inactive) |
| CC1(C)S[C@@H]2[C@H](NC(=O)[C@@H](NC(=O)N3CCNC3=O)c3ccccc3)C(=O)N2[C@H]1C(=O)O | – | 15.6% [at 31.4 µM] (inactive) |
| C=CC[N@@+]12CC[C@@]34c5ccccc5N5/C=C6/[C@H]7C[C@H]8[C@@]9(CC[N@@+]8(CC=C)C/C7=C/CO)c7ccccc7N(/C=C(/[C@@H](C[C@@H]31)/C(=C\CO)C2)[C@H]54)[C@@H]69 | – | 1.82% [at 31.4 µM] (inactive) |
| CC(C)Cc1ccc([C@H](C)C(=O)O)cc1 | – | 8.68% (inactive) |

| Compound | Potency | activity, negative = cytotoxicity |
| --- | --- | --- |
| COc1cc2c(cc1OC)[C@@H](Cc1cc(OC)c(OC)c(OC)c1)[N+](C)(CCCOC(=O)CC/C=C/CCC(=O)OCCC[N+]1(C)CCc3cc(OC)c(OC)cc3[C@H]1Cc1cc(OC)c(OC)c(OC)c1)CC2 (some centres not stated) | – | -12.7% (inactive) |
| FC(F)(F)C(F)(F)C(F)(F)C(F)(F)C(F)(F)F | – | -23.7% (inactive) |
| COc1ccc(/C=N/NC(=O)c2ccncc2)c(C(=O)O)c1OC | – | -0.149% (inactive) |
| C[C@]12O[C@H](C[C@]1(O)CO)n1c3ccccc3c3c4c(c5c6ccccc6n2c5c31)CNC4=O | 0.376 µM (active) | – |
| Cc1cc(-c2ccc(N=Nc3ccc4c(S(=O)(=O)O)cc(S(=O)(=O)O)c(N)c4c3O)c(C)c2)ccc1N=Nc1ccc2c(S(=O)(=O)O)cc(S(=O)(=O)O)c(N)c2c1O | 23.7 µM (active) | – |
| CC[N+](CC)(CC)CCC(O)(c1ccccc1)C1CCCCC1 (configuration not stated) | – | 14.2% [at 31.4 µM] (inactive) |
| CC(C)c1ncc([N+](=O)[O-])n1C | – | 0.23% (inactive) |
| CC[C@H](C)C(=O)O[C@H]1CCC=C2C=C[C@H](C)[C@H](CC[C@@H]3C[C@@H](O)CC(=O)O3)[C@H]21 | 2.37 µM (active) | – |
| CCN(CC)CCNC(=O)c1ccc(NS(C)(=O)=O)cc1 | – | 4.62% (inactive) |
| CN(C)CCc1c[nH]c2ccc(Cn3cncn3)cc12 | – | 10.7% (inactive) |
| C=C1C(=C/C=C2\CCC[C@]3(C)[C@@H]([C@H](C)CCCC(C)C)CC[C@@H]23)C[C@@H](O)C[C@@H]1O | 13.3 µM (active) | – |
| C/C=C/C1=C(C(=O)O)N2C(=O)[C@@H](NC(=O)[C@H](N)c3ccc(O)cc3)[C@H]2SC1 | – | 4.85% (inactive) |
| O=C1C2CC3CC1CC(O)(C3)C2 | – | -3.52% (inactive) |
| COC(=O)C[C@](O)(CCCC(C)(C)O)C(=O)O[C@@H]1C(OC)=CC23CCCN2CCc2cc4c(cc2[C@H]13)OCO4 (some centres not stated) | 21.1 nM (active) and 26.6 nM (active) | – |
| CC[C@@H](C)CCCCC(=O)N[C@@H](CCNCS(=O)(=O)O)C(=O)N[C@H](C(=O)N[C@@H](CCNCS(=O)(=O)O)C(=O)N[C@H]1CCNC(=O)[C@H]([C@@H](C)O)NC(=O)[C@H](CCNCS(=O)(=O)O)NC(=O)[C@H](CCNCS(=O)(=O)O)NC(=O)[C@H](CC(C)C)NC(=O)[C@@H](CC(C)C)NC(=O)[C@H](CCNCS(=O)(=O)O)NC1=O)[C@@H](C)O (X3-[Dab(CH2SO3H)]T[Dab(CH2SO3H)][Dab][Dab(CH2SO3H)][dL]L[Dab(CH2SO3H)][Dab(CH2SO3H)]T; lactam 4-C) | 23.7 µM (active) | – |
| CCC(NC(C)C)C(O)c1ccc(O)c(O)c1 (configuration not stated) | – | 7.12% (inactive) |
| CCCCCCCCCC[N+](C)(CCCCCCCCCC)CCC[Si](OC)(OC)OC | 7.7 µM (active) | – |
| O=C1CCC(c2ccc(-n3ccnc3)cc2)=NN1 | – | 12.1% (inactive) |

Source: PubChem BioAssay (Tox21)
